A selection: hits, their analogues and other compounds. The true share with any hit is near 1.1%.
GLS inhibitor = qHTS for Inhibitors of Glutaminase (GLS); Potency, µM (series often up to 45.5 µM), usual class: inhibitors; actives 0.21% (n = 410,000); Glutaminase kidney isoform, mitochondrial (Homo sapiens), O94925; AID 624170, 2012; GLS enzymatic activity, qHTS titration
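Read-out is an Amplex red fluorescence increase coupled through glutamate oxidase and HRP, measured before and after 30 min room-temperature incubation. hKGA is in 45 mM KH2PO4 (pH 8.2) with 0.02% Tween-20; glutamine added as 1mM solution.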
Tb PFK inh = qHTS Assay to Find Inhibitors of T. brucei phosphofructokinase; ATP-dependent 6-phosphofructokinase (Trypanosoma brucei brucei), O15648; T. brucei PFK, ADP-Glo luminescence; Potency, µM (series often up to 57.5 µM), most hits filed as inhibitors; actives 0.17% (n = 330,000); AID 485367, 2010; further: nearly all actives have a fitted effect of over 60% in size
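Compounds were pin-transferred as a titration series up to 57 uM into substrate buffer (0.5 mM F6P, 0.1 mM ATP, pH 8.0), then 1.25 nM PFK was added and reactions ran 45 min before ADP-Glo detection.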
VDR inhibitor = Inhibitors of the vitamin D receptor (VDR): qHTS. actives 0.93% (n = 400,000). VDR-SRC2-3 peptide fluorescence polarization, 2 h. AID 504847, 2011. Potency, µM, usual class: inhibitors. Vitamin D3 receptor (Homo sapiens), P11473
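The screen uses fluorescence polarization to detect compounds that interfere with recruitment of the SRC2-3 coactivator peptide to VDR; plates are read after 2 h at room temperature.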
Tb PGK inh = qHTS Assay to Find Inhibitors of Phosphoglycerate Kinase. Phosphoglycerate kinase, glycosomal (Trypanosoma brucei brucei), P07378. PGK/GAPDH coupled, Kinase-Glo luminescence, 60 min. Potency, µM (top dose mostly 57.5 µM), actives largely listed as inhibitors. actives 0.043% (n = 380,000); further: nearly all actives have a fitted effect of over 60% in size
Target sequence (P07378 whole entry, looked up): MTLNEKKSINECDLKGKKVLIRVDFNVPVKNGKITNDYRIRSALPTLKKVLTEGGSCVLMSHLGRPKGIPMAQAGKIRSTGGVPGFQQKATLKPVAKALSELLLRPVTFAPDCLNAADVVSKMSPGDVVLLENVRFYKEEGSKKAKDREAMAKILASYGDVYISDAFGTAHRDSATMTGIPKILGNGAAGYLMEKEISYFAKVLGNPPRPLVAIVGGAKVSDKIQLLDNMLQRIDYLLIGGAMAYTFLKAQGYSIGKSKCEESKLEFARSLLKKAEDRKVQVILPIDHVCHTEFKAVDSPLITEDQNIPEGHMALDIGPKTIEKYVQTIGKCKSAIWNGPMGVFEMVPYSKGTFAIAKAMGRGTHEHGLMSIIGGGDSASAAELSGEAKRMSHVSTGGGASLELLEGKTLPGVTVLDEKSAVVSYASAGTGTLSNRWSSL
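Luminescent ATP detection (Kinase-Glo Plus) follows a 60-minute room-temperature incubation, with wells lacking PGK as controls. Buffer: 100 mM TEA (pH 7.6), 5 mM MgCl2, 0.01% Tween-20. Coupling enzyme GAPDH (100 nM final) supplies unstable 1,3-BPG in-well.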
Pin1 inhibitor = qHTS Assay to Find Inhibitors of Pin1; Peptidyl-prolyl cis-trans isomerase NIMA-interacting 1 (Homo sapiens), Q13526; Pin1 FP peptide displacement, HiFluor488, 10 min; Potency, µM (highest dose often 115 µM), hits mostly inhibitors; actives 0.009% (n = 390,000); active means well fitted inhibition curve with a large enough effect in the polarisation, with a control signal flat, not every such curve was filed as active; inconclusive means small, poorly fitted or top-dose-only effect, or effect the other way, or a change in a side signal; inactive means no such curve, though single readings can be large or run the other way; the % refers to the polarisation
Target sequence (Q13526 whole entry, looked up): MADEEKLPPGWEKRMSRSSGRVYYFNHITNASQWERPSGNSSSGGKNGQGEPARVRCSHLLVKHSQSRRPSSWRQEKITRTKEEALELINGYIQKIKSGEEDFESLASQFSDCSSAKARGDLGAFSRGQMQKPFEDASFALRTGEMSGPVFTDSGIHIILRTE
USP1 UbRho = Inhibitors of USP1/UAF1: Hit Validation in Primary Assay | Potency, µM (titrated, usually from 114 µM), usual class: inhibitors | actives 50% (n = 50) | Ub-Rhodamine cleavage, fluorescence kinetic read | shares compounds with VDR inhibitor
VDR inh confirm = qHTS for Inhibitors of the vitamin D receptor (VDR): Hit Validation in Primary Screen; VDR-coactivator inhibition assay, qHTS confirmation; actives 89% (n = 840); shares compounds with VDR inhibitor; Potency, µM, usual class: inhibitors
VDR FP = qHTS for Inhibitors of the vitamin D receptor (VDR): Hit Validation using a Fluorescein Assay | shares compounds with VDR inhibitor | VDR-coactivator binding, fluorescein fluorescence polarization | Potency, µM (titrated, usually from 57.1 µM), actives largely listed as inhibitors | actives 48% (n = 840)
VDR bla reporter = qHTS for Inhibitors of the vitamin D receptor (VDR): Hit Validation using a Beta-Lactamase Assay; shares compounds with VDR inhibitor; VDR beta-lactamase reporter cells, FRET ratio; cells co-treated with VDR agonist LG190178; Potency, µM (doses to about 46.1 µM), usual class: inhibitors; actives 23% (n = 840); AID 602202, 2012
VDR cytotox = qHTS for Inhibitors of the vitamin D receptor (VDR): Hit Validation using a Cytotoxicity Assay. actives 18% (n = 840). Potency, µM (titrated, usually from 48.3 µM), actives largely listed as cytotoxic. shares compounds with VDR inhibitor. cytotoxicity counter-screen, cell viability, qHTS; further: nearly all actives have a fitted effect of over 75% in size
Each line names hits and unclear results; the compound was inactive in the other large screens (follow-up assays come after a bar, where shown); ! = not confirmed by another sample. Unless noted, the call rests on the fitted dose curve; in most records, active means well fitted curve in the direction sought with a large enough effect; inconclusive means small, poorly fitted or top-dose-only effect, or another doubt; inactive means no such curve, though single readings can be large; an effect the other way counts as inactive or inconclusive.

CCN(CC)c1ccc(NC(=O)c2cnn(-c3ccccc3)c2-n2cccc2)c(C)c1	none (no result: Tb PFK inh)
CCCCC/C=C/C1=CC(=O)C[C@H](c2ccc(OC)cc2)C1	none
COc1cc(C(=O)N/N=C/c2ccc(OC(=O)c3ccccc3)c(OC)c2)ccc1O	none
COC(=O)c1ccccc1NC(=O)c1sc2nc(C)cc(C)c2c1NC(=O)c1ccccc1Cl	none (no result: Tb PFK inh)
COc1ccc2nc(S(=O)Cc3ncc(C)c(OC)c3C)[nH]c2c1 (stereo unspecified)	VDR inhibitor 89.1µM! | VDR inh confirm 2.67 | VDR FP inconclusive | VDR bla reporter inactive | VDR cytotox inactive
CCc1nn2c(=O)c(S(=O)(=O)Nc3ccc(OC)c(Cl)c3)c(C)nc2s1	none (no result: Tb PFK inh)
CCC(C)(C)c1nnc(NC(=O)C2CCN(C(=O)c3ccco3)CC2)s1	Tb PFK inh inconclusive, VDR inhibitor 50.1µM | VDR inh confirm 6.7 | VDR FP inconclusive | VDR bla reporter inactive | VDR cytotox inactive
CC(=O)Oc1cccc2c1C(=O)c1c(OC(C)=O)cc(C(=O)O)cc1C2=O	VDR inhibitor inconclusive, Pin1 inhibitor inconclusive
COc1ccc(C)cc1N1C(=N)/C(=C2/Nc3ccccc3S2)C(c2ccccc2)C1=O (stereo unspecified)	VDR inhibitor inconclusive | VDR inh confirm 10 | VDR FP 8.91µM | VDR bla reporter inactive | VDR cytotox inactive
O=C(Cn1cnc2ccccc21)Nc1ccc2c(c1)OCCCO2	none
CC(C)(C)c1cc(C(c2cccnc2)N2CCN(CCO)CC2)cc(C(C)(C)C)c1O (stereo unspecified)	GLS inhibitor inconclusive, VDR inhibitor 25.1µM | VDR inh confirm 3.77 | VDR FP 3.98µM | VDR bla reporter 16.4µM | VDR cytotox inconclusive
CCCn1c2ccccc2c2cnn(CC(=O)Nc3ccc(C)cc3Br)c(=O)c21	none (no result: Tb PFK inh)
CC(C)(C)c1ccc(OCCn2cc(C(=O)c3ccco3)c3ccccc32)cc1	none (no result: Tb PFK inh)
CC(C)Oc1ccc(C(=O)/C=C2/C(=O)Nc3ccccc32)cc1	VDR inhibitor 28.2µM | VDR inh confirm 15 | VDR FP 10µM | VDR bla reporter inactive | VDR cytotox inconclusive
Cn1c(/C(C#N)=C/c2ccc(O)cc2)nc2ccccc21	none
CCOC(=O)/C(=C\c1cccc(O)c1)c1nc2sc(C)c(C)c2c(=O)[nH]1	VDR inhibitor 44.7µM | VDR inh confirm 3.36 | VDR FP inconclusive | VDR bla reporter 20.6µM | VDR cytotox inconclusive
Cn1c(/C(C#N)=C/c2ccc(C(F)(F)F)cc2)nc2ccccc21	VDR inhibitor 28.2µM (no result: Tb PFK inh, Tb PGK inh) | VDR inh confirm 14.1 | VDR FP 8.91µM | VDR bla reporter 18.4µM | VDR cytotox inconclusive
COc1cc(OC)c(/C=C/c2nccc3ccccc23)c(OC)c1	none (no result: GLS inhibitor, Tb PFK inh, VDR inhibitor, Tb PGK inh, Pin1 inhibitor) | VDR inh confirm 8.91 | VDR FP 1.58µM | VDR bla reporter 20.6µM | VDR cytotox inconclusive
COc1cc(-c2cc(C(=O)Nc3cc(S(=O)(=O)N4CCOCC4)ccc3O)c3ccccc3n2)cc(OC)c1OC	VDR inhibitor inconclusive | VDR inh confirm inconclusive | VDR FP 31.6µM | VDR bla reporter inactive | VDR cytotox inactive
COc1ccc(C(C[N+](=O)[O-])c2c(-c3ccccc3)cc3ccccn23)cc1OC (stereo unspecified)	none (no result: Tb PFK inh)
CCOC(=O)C1=C(Cc2ccc(C)cc2)C(=O)c2ccccc2C1=O	none (no result: GLS inhibitor, VDR inhibitor, Tb PGK inh, Pin1 inhibitor)
CN(O)/C=C1\C(=O)Nc2ccccc21	none
O=C(Oc1ccc(Br)cc1C(=O)/C=C/c1ccccc1F)c1ccco1	VDR inhibitor 44.7µM (no result: Tb PFK inh) | VDR inh confirm inconclusive | VDR FP 7.08µM | VDR bla reporter inactive | VDR cytotox inconclusive
c1ccc(-c2ccc(C3=Nn4c(Cn5nnc6ccccc65)nnc4SC3)cc2)cc1	VDR inhibitor inconclusive | VDR inh confirm 14.1 | VDR FP 10µM | VDR bla reporter inactive | VDR cytotox inactive
CC1(OC(=O)C2CCCC2)C(=O)C=C2C=C(c3ccsc3)OC=C2C1=O (stereo unspecified)	VDR inhibitor inconclusive, Tb PGK inh inconclusive
Cc1ccc(C)c2c1NC(C(=O)O)C1CC=CC21 (stereo unspecified)	none (no result: GLS inhibitor, Tb PFK inh, Tb PGK inh, Pin1 inhibitor)
O=C1Nc2ccccc2/C1=C\C(=O)c1ccccc1	VDR inhibitor inconclusive | VDR inh confirm 8.91 | VDR FP 3.55µM | VDR bla reporter inconclusive | VDR cytotox inconclusive
CCOC(=O)C1=C(Cc2ccc(OC)cc2)C(=O)c2ccccc2C1=O	VDR inhibitor 7.94µM, Pin1 inhibitor inconclusive | VDR inh confirm 0.708 | VDR FP inconclusive | VDR bla reporter 23.1µM | VDR cytotox inconclusive
CN(C)S(=O)(=O)N1CCC(n2cnc3cccnc32)CC1	none (no result: Tb PFK inh)
FC(F)(F)c1nnc2n1N=C(c1ccccc1)CS2	none
O=C(N[C@@H](Cc1ccccc1)C(=O)CCl)OCc1ccccc1	VDR inhibitor 5.62µM | USP1 UbRho 26.4µM
O=C(CSc1ccc([N+](=O)[O-])cc1)Nc1cccc(S(=O)(=O)Nc2ccccc2F)c1	Tb PFK inh inconclusive, VDR inhibitor 79.4µM | VDR inh confirm 18.9 | VDR FP 22.4µM | VDR bla reporter inactive | VDR cytotox inactive
Cc1nc(N=Nc2ccc(C(=O)O)cc2)c(COP(=O)(O)O)c(C=O)c1O	none (no result: GLS inhibitor, Tb PFK inh, Tb PGK inh, Pin1 inhibitor) | USP1 UbRho 5.91µM
CCC1CN2CCc3cc(OC)c(OC)cc3C2CC1CC1NCCc2cc(OC)c(OC)cc21 (stereo unspecified)	none (no result: GLS inhibitor, Tb PFK inh, Tb PGK inh, Pin1 inhibitor)
CC(C)Nc1ncnc2c1ncn2[C@H]1CN(Cc2cccnc2)C[C@@H](CO)O1	none (no result: Tb PFK inh, VDR inhibitor, Tb PGK inh, Pin1 inhibitor)
